The record followed here is PubChem BioAssay AID2315 (National Center for Advancing Translational Sciences (NCATS), 2010).

Each structure is given as a SMILES string. About 27,000 (9.3%) of roughly 290,000 compounds were called active. Shown is part of a subset that was picked to be rich in actives. Values without a mark were called inactive. Cut-off read from the data, not from the text of the source: active = inhibition mostly above about 28% (no sharp cut-off); inactive = mostly below about 43%.

The nature of this assay: A qHTS for Small Molecule Inhibitors of Shiga Toxin. Note: 0% is about no effect. The note with it: Vero cells, Shiga toxin protein synthesis inhibition reporter; at 38.7 µM, stronger effect = higher value. (In general: qHTS replaces the single test concentration by a dilution series.)
Turning to `CC(=O)Nc1ccc(NC(=O)[C@@H](NC(=O)c2cccc(C)c2)C(C)C)cc1`, the inhibition was -2.98%. Under `COc1ccc(N(Cc2cc3ccc(C)cc3[nH]c2=O)S(=O)(=O)c2ccccc2)cc1` stands -1.62%; under `CS(=O)(=O)N1CCN=C1SCc1ccc(F)cc1`, 9.38%.

Take `CCOC(=O)Nc1ccc(S(=O)(=O)N(C)C(C)C)cc1`: the inhibition was -22.3%.

Regarding `O=C(NCCc1c[nH]c2ccccc12)C1CCN(Cc2ccc(Br)cc2)CC1`, the inhibition is -4.77%. As for `COC(=O)c1c(NC(=O)C(=O)N2CCCCC2)sc2c1CC(C)(C)OC2`, the figure is -9.37%. As for `CCOc1ccc(NC(=O)c2ccc(NC(=O)C3CCCO3)cc2)cc1` (centres undefined), the inhibition is 0.828%.

In the case of `COc1cccc(OCC(O)CNC(=O)c2oc3c(C)c(C)ccc3c2C)c1` (centres undefined), the inhibition was -9.45%. Under `Cc1c(C(=O)NCC2CCCO2)sc2nc(-c3ccccc3)cn12` (centres undefined) stands 93% (active); under `CN(C(=O)COC(=O)CNC(=O)C12CC3CC(CC(C3)C1)C2)c1ccccc1`, 11.2%. With `CCn1c(SCC(=O)NC2CC2)nnc1-c1ccccc1OC`, the inhibition is -5.24%. As for `CC(Sc1nc2cc(Cl)ccc2s1)C(=O)Nc1ccc2c(c1)OCO2` (centres undefined), the figure is 0% (active); as for `CCOC(=O)C1(CCOc2ccccc2)CCN(Cc2cc(OC)c(O)cc2Cl)CC1`, 21.9%. Under `CC(=O)Nc1ccc(NC(=O)c2sc3nc4c(c(-c5ccc(C)cc5)c3c2N)CCC4)cc1` stands -4.09%; under `O=C(NCC(=O)N(Cc1cccs1)C(C(=O)NC1CCCCC1)c1ccco1)c1cccs1` (centres undefined), 4.26%; under `CCn1c(CC(=O)Nc2ccccc2)nnc1SCC(=O)N1CCOCC1`, -10.2%. As for `Oc1oc(-c2ccccc2Br)nc1/C=N/c1ccccn1`, the figure is 102% (active); as for `Cc1ccnc(NS(=O)(=O)c2ccc(NC(=O)c3oc4ccccc4c3C)cc2)n1`, -19.8%.

For `O=C(CSc1nnc(-c2cccnc2)n1CCc1ccccc1)NCc1ccccc1`, the inhibition is 9.64%. As for `CC(C)N(Cc1nc(-c2ccc3c(c2)OCO3)no1)CC1CCC(=O)N1` (centres undefined), the figure is -4.06%; as for `CC1=C(C(=O)NC2CC(C)(C)Cc3c2cnn3-c2ccc(C)cc2)OCCO1` (centres undefined), -2.9%; as for `Cc1ccc(CNCc2ccc3c(c2)OCO3)c(C)c1`, -7.85%. As for `CC(C)n1cnc2c(Nc3cccc(Cl)c3)nc(N(CCO)CCCO)nc21`, the figure is -2.33%; as for `CCOC(=O)C1=C(C(=O)OCC)C(C(=O)OCC)N(S(=O)(=O)C(F)(F)F)c2ccccc21` (centres undefined), 18.6%; as for `O=C(c1cnn(-c2ccc(Cl)cc2)c1)c1ccccc1O`, 59.4% (active). Under `CCCCCC(O)(CCN1CCCCC1)c1ccccc1` (centres undefined) stands -8.74%; under `Cc1cc(=O)n2[nH]c(-c3sccc3-n3c(C)ccc3C)cc2n1`, 34.4%. `CCOc1ccc(C(C)=O)cc1COC(=O)c1cnc(Cl)c(Cl)c1`: the inhibition is 14.4%. As for `Nc1nonc1-n1nnc(C(=O)N/N=C\c2ccncc2)c1CN1CCCCC1`, the inhibition is -10.8%. Under `CCN(CC)C(=O)C(=O)c1cn(CC(=O)NCc2ccc3c(c2)OCO3)c2ccccc12` stands -11.5%; under `O=C(c1ccc(Cl)cc1)c1cnc(Nc2ccccc2)s1`, 25.6%; under `O=C(CCN1CCCO1)N1CCCC(N2CCN(c3cccc(C(F)(F)F)c3)CC2)C1` (centres undefined), 3.43%.

With `CN(Cc1ccc(F)cc1)C(=O)COc1ccc2ccccc2c1`, the inhibition is 26.4%. As for `O=C(COC(=O)c1ccc(N2CCCC2=O)cc1)c1ccc(OC(F)F)cc1`, the figure is -2.32%; as for `CC(C)(C)c1ccc(C(=O)NNC(=O)Cc2ccccc2)cc1`, 76.6% (active); as for `Cc1cccc(C(=O)Nc2ccc(CC(=O)O)cc2)c1`, 18.5%. Turning to `COc1ccc(CNC(=O)COc2cccnc2[N+](=O)[O-])cc1`, the inhibition was -2.63%. Under `CCOc1ccc(NC(=O)Nc2cc(C)ccc2OC)cc1` stands 29.4% (active).

Take `CCOc1ccc2nc(Nc3nc4ccc(NC(C)=O)cc4s3)sc2c1`: the inhibition is 50.5%. Under `COc1ccc(S(=O)(=O)N2CCOCC2)cc1C(=O)Nc1nc2ccccc2s1` stands -1.04%.

For `C/C(=N/NS(=O)(=O)c1ccccc1)c1ccc(NC(=O)C(F)(F)F)cc1`, the inhibition was -9.75%.

As for `COc1ccccc1/C=C1\SC(=O)N(CCC(=O)N(C)C2CCS(=O)(=O)C2)C1=O` (centres undefined), the inhibition is 18.1%.

`O=C(Cc1ccc(Cl)cc1)NCc1nc(-c2ccccc2)no1`: the inhibition was -5.48%. As for `COc1ccccc1NC(=O)C1CCCN1S(=O)(=O)c1ccc(Cl)cc1` (centres undefined), the figure is 23.6%; as for `CCOC(=O)c1c(C)[nH]c(C(=O)NCCN2CCOCC2)c1C`, 2.41%; as for `O=C(Nc1cc(-c2nc3ncccc3o2)ccc1Cl)c1ccco1`, -5.97%. As to `CCOc1ccc(Nc2oc(Cc3ccccc3)nc2C#N)cc1`, the inhibition was 58.5% (active). Under `O=C(COc1ccc2ccc(=O)oc2c1)NCC(O)c1ccccc1` (centres undefined) stands -18.4%. As for `CCc1nc2cccnc2n1-c1ccc(C(=O)O)cc1`, the figure is -6.32%; as for `COc1ccc(C2NC(=O)c3ccccc3N2)cc1` (centres undefined), 62.6% (active); as for `O=C(N/C(=C\c1ccc([N+](=O)[O-])cc1)C(=O)N1CCCCC1)c1ccco1`, -18.7%. As for `CC1C(=O)Nc2ccc(S(=O)(=O)N3CCN(c4ccccc4F)CC3)cc2NC1=O` (centres undefined), the figure is -0.75%.

For the compound `CC(NC(=O)CSc1nc2c(cc1C#N)CN(C)CC2)c1ccccc1` (centres undefined), the inhibition was -9.63%. As for `COc1ccc(C(=O)N/N=c2\oc3ccccc3cc2C(N)=O)cc1`, the inhibition was 55.8%. As for `NC(=O)COc1ccc(C23CC4CC(CC(C4)C2)C3)cc1`, the figure is 58.8% (active); as for `Cc1ccccc1C(=O)N1CCN(c2ccc(NC(=O)c3cccs3)cc2)CC1`, -18.3%; as for `O=[N+]([O-])c1cc([N+](=O)[O-])c(Oc2cc(F)cc(F)c2F)cc1NN1CCCCC1`, 1.85%. As for `COCc1c(C(=O)N/N=C/C2CC=CCC2)nnn1-c1nonc1N` (centres undefined), the figure is -2.4%; as for `CN1C(=O)/C(=N/OC(=O)c2ccccc2Br)c2ccccc21`, -3.77%; as for `Cc1ccc(C(=O)N/C(=C\c2cn(C)c3ccccc23)C(=O)N2CCN(C)CC2)cc1`, -1.79%. `O=C1C2C(c3ccccc3)CC=CC2C(c2ccoc2)N1Cc1ccccc1` (centres undefined): the inhibition is -1.21%. Under `CC(=O)Oc1ccc2c(c1)C(=O)c1ccccc1C2=O` stands 49.5%; under `O=C(CN1CCCC1)Nc1sc2c(c1C(=O)Nc1ccccc1)CCCC2`, -10.4%; under `Cc1cccn2c(=O)c3cc(C(=O)NCCN4CCOCC4)c(=N)n(Cc4cccnc4)c3nc12`, -22.4%. As for `COc1ccccc1C(=O)N1C(CC(=O)Nc2ccccc2C)C(=O)NC2CCCCC21` (centres undefined), the figure is -1.4%; as for `Cc1ccc(S(=O)(=O)N(CC(=O)Nc2cccnc2)c2ccc(Br)cc2)cc1`, -36.9%; as for `Cc1c(C(=O)NC(C)C2CC3CCC2C3)cccc1[N+](=O)[O-]` (centres undefined), -7.71%. `CCSc1nc2sc3c(c2c(=O)[nH]1)CC(C)(C)OC3`: the inhibition is 4.12%. Under `COc1ccc(C(=O)NC2CC(C)(C)Cc3c2cnn3-c2ccccc2)c(OC)c1` (centres undefined) stands -3.27%; under `Cc1ccc(OCCCC(=O)NC(C)c2ccccc2)c(C)c1` (centres undefined), 7.36%. As for `O=C(CSc1nc2ccccc2o1)N/N=C/c1ccccc1C(=O)O`, the figure is 41.2%. For the compound `O=C(CCCCCNC(=O)c1ccccc1)N/N=C/c1ccccc1`, the inhibition was 11%. Under `c1ccc(-n2nc3ccccc3n2)cc1` stands 25.4% (active). With `N/C(=N\OC(=O)CCc1ccccc1)c1ccc(Cl)cc1`, the inhibition is 61% (active). With `Cc1cccc(NC(=O)CCN2CC(C)CC(C)C2)c1` (centres undefined), the inhibition is -6.03%. As for `CC1CCCN(c2ccc(C(=O)NCCc3ccccc3)cn2)C1` (centres undefined), the figure is 78.5% (active); as for `CC(=O)c1cc(C#N)c(N2CCCCC2)nc1C`, 1.31%; as for `CCC(=O)NCCc1nc2ccccc2n1CC`, -5.67%. Regarding `COC(=O)COc1ccc2c(c1C)O/C(=C\c1ccco1)C2=O`, the inhibition is 15%. Under `COc1cccc(N(CC(=O)NC2CCCCCC2)S(=O)(=O)c2ccccc2)c1` stands -29.3%.

Regarding `Cc1cc(C)c2nc(N3CCC(C(=O)NCCN4CCOCC4)CC3)sc2c1`, the inhibition was 17.8%. Under `CCSc1nc(O)c(C(c2cccc(OC)c2)c2c(O)nc(SCC)[nH]c2=O)c(=O)[nH]1` stands 19.1%; under `Cc1nc2sc3c(c2c(=O)n1NC(=O)CCl)CCCC3`, -6.21%. For `CC(C)c1cc(C(=O)N/N=C/C(Br)=C/c2ccccc2)n[nH]1`, the inhibition was 47.5% (active). As for `CCOC(=O)c1c(C)[nH]c(C(=O)COc2ccc3c(c2)OCO3)c1C`, the figure is 17.2%.

As for `O=S1(=O)N=C(N(CCO)/N=C/c2ccccc2F)c2ccccc21`, the inhibition was -5.12%. Turning to `O=C(N/C(=C/c1ccc(Cl)cc1)C(=O)N1CCCCC1)c1ccco1`, the inhibition was 5.11%. As to `COc1ccc(NC(=O)C2CCN(S(=O)(=O)c3ccc4[nH]c(=O)oc4c3)CC2)c(OC)c1`, the inhibition was -2.15%. As for `COc1ccc(NC(=S)N2N=CCC2c2ccccc2)cc1` (centres undefined), the figure is 88.7% (active); as for `N#Cc1ccc(Cn2cc(C(=O)c3ccco3)c3ccccc32)cc1`, 92.3% (active). As for `CCNS(=O)(=O)c1ccc(NC(=O)Nc2cccc(OC)c2)cc1`, the figure is -33.1%.

In the case of `COc1ccc(CSc2nnnn2-c2ccc(O)cc2)cc1F`, the inhibition is 19.9%. As for `CCOC(=O)N1CCC(N2Cc3cccc(C(=O)Nc4c(C)cccc4CC)c3C2=O)CC1`, the figure is 3.74%; as for `N#Cc1ccc(S(=O)(=O)NCC(=O)OCC(=O)NCCc2ccccc2)cc1`, -5.8%.

Usually inhibition stands for the change of the read-out against control, counted positive when it falls.
